PI5P4K alpha inh – PI5P4K alpha (human) kinase inhibition | P48426 | PI5P4Kalpha enzyme, ADP-Glo luminescence, 60 min; active compounds read low | max response, % | actives 1.2% (n = 330,000) | AID 652105; active means max response of -50% or lower; inconclusive means between -30% and -50%; inactive means -30% or higher; further: value at the top dose of about 77 µM
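ADP-Glo luminescence end-point after a 60 min room-temperature kinase reaction. PI5P4Kalpha and substrate in HEPES pH 7.4 buffer with EGTA, 0.1% CHAPS and 5% DMSO; ATP at 5 microM final.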
RECQ1 inh-1 – RECQ1 (human) helicase inhibition; RECQ1 DNA unwinding, red fluorescence kinetic read; Potency, µM (doses to about 57.3 µM), most hits filed as inhibitors; actives 0.54% (n = 240,000); AID 2549; further: nearly all actives have a fitted effect of over 30% in size
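50 nM RECQ1T1 preincubated 15 min with compound in Tris pH 8.0 buffer with MgCl2, DTT, Tween-20 and 2.5 ug/ml poly(dI-dC); started with 200 nM TAMRA/BHQ-2 forked duplex and 2 mM ATP. Unwinding read as fluorescence (525/598 nm), two reads 2 h apart.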
APE1 inh – APE1 (human) endonuclease inhibition. P27695. recombinant APE1, TAMRA/BHQ-2 abasic DNA cleavage fluorescence. Potency, µM (doses to about 65.8 µM), usual class: inhibitors. actives 0.35% (n = 350,000). AID 2517; further: nearly all actives have a fitted effect of over 55% in size
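Step 1: APE1 (0.75 nM) with compound, 15 min RT. Step 2: add 50 nM fluorophore/quencher THF duplex. Step 3: three fluorescence reads 60 s apart (525/598 nm); read 3 minus read 1 = reaction progress.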
FEN1 inh – blocks human flap endonuclease 1; P39748; Recombinant FEN1 flap cleavage, fluorescence, 15 min; Potency, µM (top dose mostly 114 µM), usual class: inhibitors; actives 0.35% (n = 390,000); AID 588795; further: nearly all actives have a fitted effect of over 65% in size
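Recombinant FEN1 (10 nM) was preincubated with pin-transferred compounds for 15 min at room temperature, then flap DNA substrate (50 nM final) was added. Plates were read at 0 and 15 min, and normalized concentration–response data were fitted to a four-parameter Hill equation.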
BLM helicase inh – inhibitors of human Bloom syndrome helicase BLM. recombinant BLM DNA unwinding, fluorescence dequenching. P54132. AID 2528. actives 0.2% (n = 350,000). Potency, µM (series often up to 56.1 µM), actives largely listed as inhibitors; further: nearly all actives have a fitted effect of over 35% in size
Target sequence (P54132 whole entry, looked up): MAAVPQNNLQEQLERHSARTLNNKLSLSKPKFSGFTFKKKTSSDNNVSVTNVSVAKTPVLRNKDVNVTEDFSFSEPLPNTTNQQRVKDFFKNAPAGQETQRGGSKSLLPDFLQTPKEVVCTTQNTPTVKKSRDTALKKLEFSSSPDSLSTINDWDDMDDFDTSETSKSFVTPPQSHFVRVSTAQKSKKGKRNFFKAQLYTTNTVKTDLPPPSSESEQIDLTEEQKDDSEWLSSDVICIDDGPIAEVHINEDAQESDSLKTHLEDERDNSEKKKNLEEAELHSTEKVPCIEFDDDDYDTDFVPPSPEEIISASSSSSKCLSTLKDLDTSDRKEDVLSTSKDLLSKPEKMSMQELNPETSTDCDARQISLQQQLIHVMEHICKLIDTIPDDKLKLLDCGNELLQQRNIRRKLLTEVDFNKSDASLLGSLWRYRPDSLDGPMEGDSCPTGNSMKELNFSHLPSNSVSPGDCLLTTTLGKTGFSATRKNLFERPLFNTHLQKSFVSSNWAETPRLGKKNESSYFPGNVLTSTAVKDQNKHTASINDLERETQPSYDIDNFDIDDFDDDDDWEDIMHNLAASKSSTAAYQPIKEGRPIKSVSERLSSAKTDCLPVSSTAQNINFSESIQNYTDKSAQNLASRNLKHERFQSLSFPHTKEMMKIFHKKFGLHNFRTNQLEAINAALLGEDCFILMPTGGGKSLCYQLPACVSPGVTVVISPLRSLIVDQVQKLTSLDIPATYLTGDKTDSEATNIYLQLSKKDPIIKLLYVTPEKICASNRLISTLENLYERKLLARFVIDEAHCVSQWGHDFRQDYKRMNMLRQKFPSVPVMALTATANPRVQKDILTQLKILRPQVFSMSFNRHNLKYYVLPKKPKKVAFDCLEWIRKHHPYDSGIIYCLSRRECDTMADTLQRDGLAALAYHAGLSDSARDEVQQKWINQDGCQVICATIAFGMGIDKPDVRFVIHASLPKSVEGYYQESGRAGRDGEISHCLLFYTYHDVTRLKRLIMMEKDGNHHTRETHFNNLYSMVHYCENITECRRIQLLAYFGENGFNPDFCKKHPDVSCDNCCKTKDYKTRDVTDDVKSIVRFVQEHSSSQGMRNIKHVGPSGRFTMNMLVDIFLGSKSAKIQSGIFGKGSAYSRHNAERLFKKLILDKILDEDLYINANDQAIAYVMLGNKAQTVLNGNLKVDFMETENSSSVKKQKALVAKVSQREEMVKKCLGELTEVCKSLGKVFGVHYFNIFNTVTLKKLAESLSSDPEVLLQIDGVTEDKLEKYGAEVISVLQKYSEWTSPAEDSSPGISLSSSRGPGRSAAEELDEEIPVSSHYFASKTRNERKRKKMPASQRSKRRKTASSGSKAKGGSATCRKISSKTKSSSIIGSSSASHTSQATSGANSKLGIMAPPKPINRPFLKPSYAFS
KAT2A inh – blocks human GCN5L2 histone acetyltransferase; actives 0.21% (n = 390,000); Q92830; GCN5L2 HAT assay, ThioGlo1 CoA-SH fluorescence; Potency, µM (series often up to 58.9 µM), most hits filed as inhibitors
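GCN5L2 (20 nM) in 50mM HEPES pH 7.5, 0.1mM EDTA, 0.01% Tween-20 preincubated 15 min with compounds at room temperature. Reaction started with H3(1-25) 75uM, acetyl-CoA 70uM, ThioGlo1 50uM; CoA-thiol fluorescence (Ex340/Em540) read at 0 and 20 min.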
RECQ1 conf – confirmation of human RECQ1 helicase inhibitors; RECQ1 helicase DNA unwinding, fluorescence; Potency, µM (titrated, usually from 229 µM), hits mostly inhibitors; actives 28% (n = 610); AID 2708; shares compounds with RECQ1 inh-1; further: nearly all actives have a fitted effect of over 45% in size
RECQ1 ADP FP – displaces ADP in a fluorescence polarization counter-screen for RECQ1 hits; shares compounds with RECQ1 inh-1; actives 27% (n = 530); Potency, µM (top dose mostly 228 µM), actives largely listed as inhibitors; ADP fluorescence polarization displacement counterscreen; further: nearly all actives have a fitted effect of over 45% in size
RECQ1 inh-2 – confirmation of human RECQ1 helicase inhibitors. AID 504841. actives 15% (n = 1,100). shares compounds with RECQ1 inh-1. recombinant RECQ1 DNA unwinding, red fluorescence. Potency, µM (doses to about 119 µM), hits mostly inhibitors; further: nearly all actives have a fitted effect of over 50% in size
Numbers stand for hits; [ ] = another dose, or the depositor's remark. Most compounds without a hit are left out; they make up all but 1.5% or so of the library. Unless noted, the call rests on the fitted dose curve; in most records, active means well fitted curve in the direction sought with a large enough effect; inconclusive means small, poorly fitted or top-dose-only effect, or another doubt; inactive means no such curve, though single readings can be large; an effect the other way counts as inactive or inconclusive.

What do the screens show for `COc1ccc(C2=Nn3c(nnc3-c3cccc(OC)c3)SC2)cc1`?
RECQ1 inh-1: inactive; APE1 inh: inactive; BLM helicase inh: inactive

Results for CCCCn1c(NC(C)=O)c(C#N)c2nc3ccccc3nc21 ?
PI5P4K alpha inh: inactive; RECQ1 inh-1: inactive; APE1 inh: inactive; FEN1 inh: inactive; BLM helicase inh: inactive; KAT2A inh: inconclusive

How did COC(C[C@@H]1O[C@@H]1[C@@H](O)[C@@H](C)OCc1ccccc1)OC do in these assays?
PI5P4K alpha inh: inactive; RECQ1 inh-1: inactive; APE1 inh: inactive; FEN1 inh: inactive; BLM helicase inh: inactive; KAT2A inh: inactive

Results for CCCCNC(=O)c1onc(CSc2ccccc2)c1C(=O)O ?
PI5P4K alpha inh: inconclusive; RECQ1 inh-1: inactive; APE1 inh: inactive; FEN1 inh: inactive; BLM helicase inh: inactive; KAT2A inh: inactive

Results for COc1ccc(C(=O)Nc2nc(C)cc(C)n2)cc1 ?
PI5P4K alpha inh: inactive; RECQ1 inh-1: inconclusive; APE1 inh: inactive; FEN1 inh: inactive; BLM helicase inh: inactive; KAT2A inh: inactive; RECQ1 inh-2: inactive

Results for Cc1nc(S/C(=C/c2ccc(-c3ccc(Cl)cc3)o2)C(=O)O)n[nH]1 ?
PI5P4K alpha inh: inactive; RECQ1 inh-1: inactive; APE1 inh: inactive; FEN1 inh: inactive; BLM helicase inh: inactive; KAT2A inh: inactive

Results for CCn1c(CSc2nnc(-c3ccncc3)n2CCOC)nc2cc(C(=O)O)ccc21 ?
PI5P4K alpha inh: inactive; RECQ1 inh-1: 22.4µM; APE1 inh: inactive; FEN1 inh: inconclusive; BLM helicase inh: inactive; KAT2A inh: inactive; RECQ1 conf: 56.2µM; RECQ1 ADP FP: 4.47µM; RECQ1 inh-2: inactive

How did CN(Cc1cnc2nc(N)nc(N)c2n1)c1ccc(C(=O)N[C@H](CCC(=O)O)C(=O)O)cc1 do in these assays?
RECQ1 inh-1: inactive; APE1 inh: inactive; BLM helicase inh: inactive; KAT2A inh: inactive

Results for CC(=O)c1cc2c(cc1N(C(=O)Cn1nnc3ccccc31)C(C(=O)NCCC(C)C)c1cccnc1)OCO2 (stereo not drawn) ?
PI5P4K alpha inh: inactive; RECQ1 inh-1: inactive; APE1 inh: inactive; FEN1 inh: inactive; BLM helicase inh: inactive; KAT2A inh: inactive; RECQ1 conf: inactive; RECQ1 ADP FP: inactive

Results for COC(=O)C1=CN(Cc2ccc(OC)cc2)C=C(C(=O)OC)C1c1cccs1 ?
PI5P4K alpha inh: inactive; RECQ1 inh-1: inactive; APE1 inh: inconclusive; FEN1 inh: inactive; BLM helicase inh: inactive; KAT2A inh: inactive

What do the screens show for `Cn1nnc(NC(=O)c2ccc(C(C)(C)C)cc2)n1`?
PI5P4K alpha inh: inactive; RECQ1 inh-1: 20µM; APE1 inh: inactive; FEN1 inh: inactive; BLM helicase inh: inactive; KAT2A inh: inactive; RECQ1 inh-2: inactive

Results for O=C(/C=C/c1ccco1)N(c1ccccn1)c1ccccn1 ?
PI5P4K alpha inh: inconclusive; RECQ1 inh-1: inconclusive; APE1 inh: inconclusive; FEN1 inh: inconclusive; BLM helicase inh: inconclusive; KAT2A inh: inconclusive; RECQ1 inh-2: 45µM

Results for CCc1ccccc1SCc1noc(C(=O)NCC2CCCO2)c1C(=O)O (stereo not drawn) ?
PI5P4K alpha inh: inactive; RECQ1 inh-1: inactive; APE1 inh: inactive; FEN1 inh: inactive; BLM helicase inh: inactive; KAT2A inh: inactive

Results for COC(=O)COc1ccc2cc(-c3ccc(OC)cc3)c(=O)oc2c1 ?
PI5P4K alpha inh: inactive; APE1 inh: inactive; FEN1 inh: inactive; BLM helicase inh: inactive; KAT2A inh: inactive

How did Cc1ccc(S(=O)(=O)NC2=NCN(CCOC(=O)c3ccccc3)CN2)cc1 do in these assays?
RECQ1 inh-1: 32µM; APE1 inh: inactive; FEN1 inh: inactive; BLM helicase inh: inactive; KAT2A inh: inactive; RECQ1 inh-2: inactive

What do the screens show for `CCCn1c2ccccc2c2nc3ccccc3nc21`?
PI5P4K alpha inh: inactive; RECQ1 inh-1: inactive; APE1 inh: inactive; FEN1 inh: inconclusive; BLM helicase inh: inactive; KAT2A inh: inactive

What do the screens show for `Cc1cc2ccccc2c[n+]1C`?
FEN1 inh: inactive

Results for COc1cc(N2CCCC2)c(OC)cc1/C=C(/C#N)c1cccc(F)c1 ?
PI5P4K alpha inh: inactive; RECQ1 inh-1: 4µM; APE1 inh: inactive; FEN1 inh: inactive; BLM helicase inh: inactive; KAT2A inh: inactive; RECQ1 conf: inconclusive; RECQ1 ADP FP: inconclusive

Results for CCCCNC(=O)c1onc(CSc2cccc3ccccc23)c1C(=O)O ?
PI5P4K alpha inh: inconclusive; RECQ1 inh-1: inactive; APE1 inh: inactive; FEN1 inh: inactive; BLM helicase inh: inactive; KAT2A inh: inactive; RECQ1 conf: inconclusive; RECQ1 ADP FP: inactive

Results for Cn1c(Cn2nnc3ccccc32)nnc1SCC(=O)N1c2ccccc2Sc2ccccc21 ?
RECQ1 inh-1: inactive; APE1 inh: inconclusive; FEN1 inh: inactive; BLM helicase inh: inactive; KAT2A inh: inactive; RECQ1 conf: inactive; RECQ1 ADP FP: inactive

Results for COc1ccc2c(c1)C/C(=C\c1ccc(N(C)C)cc1)C2=O ?
FEN1 inh: inactive

How did Cc1cc(-c2n[nH]c(=S)n2/N=C/c2ccc(Cl)c([N+](=O)[O-])c2)n[nH]1 do in these assays?
PI5P4K alpha inh: inactive; RECQ1 inh-1: inactive; APE1 inh: inactive; FEN1 inh: inactive; BLM helicase inh: inactive; KAT2A inh: inactive
